Data: PubChem BioAssay
Activity calls are given as the source filed them.

How the values were obtained:
[1] = test system: Plasmodium falciparum Sir2 (PF13_0152, Sir2A); experiment: Plasmodium falciparum Sir2A binding compounds – biochemical, small-molecule microarray, 635 nm fluorescence, primary screen (AID 1098); conditions: fluorescence 635 nm, higher = more signal;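 further: score merges spot fluorescence intensity with its signal-to-noise ratio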
[2] = probe aDKK1 binding to arrayed compounds – biochemical, biotinylated probe, 635/667 nm fluorescence, primary screen (AID 1099); conditions: small-molecule microarray, higher = more signal;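 further: score merges 667nm spot fluorescence with signal to noise across triplicate slides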
[3] = probe aCHRDL2 binding to arrayed compounds – biochemical, biotinylated probe, 635/667 nm fluorescence, primary screen (AID 1100); conditions: small-molecule microarray, higher = more signal
[4] = change in splice reporter luminescence, either direction, cell-based, HEK293, spliceosome inhibition project, primary screen (AID 1101); conditions: HEK293 splicing luciferase reporter, 24 h, higher = more signal, called active from +8 up or from −8 down;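 further: HEK293 cells carrying a splicing-competent luciferase reporter gene; test concentration not given here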
[5] = molecular target: Fibroblast growth factor 10 (Homo sapiens) (UniProt O15520); experiment: compounds binding fibroblast growth factor 10 – biochemical, small-molecule microarray, 635 nm fluorescence, primary screen (AID 1102); conditions: FGF10 binding, fluorescence 635 nm, higher = more signal
[6] = test system: glycogen synthase kinase-3 (GSK3A per assay name; protocol says GSK3B); experiment: compounds binding glycogen synthase kinase-3 – biochemical, small-molecule microarray, 635 nm fluorescence, GSK3A, primary screen (AID 1103); conditions: fluorescence 635 nm, higher = more signal; further: the record names both GSK3A and GSK3B
[7] = molecular target: Epidermal growth factor receptor (Homo sapiens) (UniProt P00533); experiment: compounds binding epidermal growth factor receptor – biochemical, small-molecule microarray, 635 nm fluorescence, primary screen (AID 1104); conditions: EGFR binding, higher = more signal;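 further: score merges 667 nm emission intensity with spot signal to noise over triplicate slides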
[8] = molecular target: Follistatin-related protein 3 (Homo sapiens) (UniProt O95633); experiment: compounds binding follistatin-related protein 3 – biochemical, small-molecule microarray, 635 nm fluorescence, primary screen (AID 1105); conditions: FSTL3 binding, higher = more signal;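 further: score merges emission near 667 nm and signal to noise per printed spot across three slides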
[9] = molecular target: Dickkopf-related protein 1 (Homo sapiens) (UniProt O94907); experiment: small molecules binding DKK1 protein – biochemical, small-molecule microarray, 635 nm fluorescence scan, primary screen (AID 1106); conditions: higher = more signal;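 further: score merges emission near 667 nm with signal to noise over three replicate slides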
[10] = test system: Inhibin beta A chain (activin A); experiment: small molecules binding activin A – biochemical, small-molecule microarray, 635 nm fluorescence scan, primary screen (AID 1107); conditions: INHBA, higher = more signal;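 further: mouse activin A protein probed at 4.33 µg/mL on printed slides; score merges bound-protein fluorescence near 667 nm with spot signal-to-noise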
[11] = test system: Human papillomavirus type 1a protein E7 (residues 44-93); experiment: small molecules binding HPV E7 44-93 – biochemical, small-molecule microarray, residues 44-93, 635 nm fluorescence, primary screen (AID 1108); conditions: fluorescence 635 nm, higher = more signal;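 further: E7 fragment applied at 1 µg/mL in TBST for 1 h at 4 C; score combines spot fluorescence with its signal to noise ratio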
[12] = hepatitis C replication reporter changes, two-sided – Huh7 cells, luciferase reporter, HCV replication inhibitor project, primary screen (AID 1109); conditions: Huh7 HCV replicon luciferase reporter, 48 h; higher = more signal;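 further: huh7 hepatoma cells harbouring a luciferase neomycin HCV replicon reporter; luciferase luminescence as measure of HCV replicon replication; test concentration not given here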
[13] = molecular target: Left-right determination factor 2 (Homo sapiens) (UniProt O00292); experiment: small molecules binding LEFTY2 protein – biochemical, small-molecule microarray, 635 nm fluorescence scan, primary screen (AID 1110); conditions: higher = more signal
[14] = molecular target: Calmodulin-1 (Homo sapiens) (UniProt P0DP23); experiment: small molecules binding calmodulin-1 with EGTA – biochemical, small-molecule microarray, Cy5-labelled CALM1, profiling panel (AID 1111); conditions: Cy5-CALM1 binding fluorescence, higher = more signal;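 further: labelled calmodulin applied in Tris saline Tween buffer holding calcium plus EGTA and DTT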
[15] = molecular target: Calmodulin-1 (Homo sapiens) (UniProt P0DP23); experiment: small molecules binding Ca-loaded calmodulin-1 – biochemical, small-molecule microarray, Cy5-labelled CALM1, plus calcium, artefact control for SMM control-protein annotation, profiling panel (AID 1112); conditions: Cy5-CALM1 binding fluorescence, higher = more signal;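 further: score merges spot fluorescence with signal to noise from triplicate slides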
[16] = probe aWnt5a binding to arrayed compounds – biochemical, biotinylated probe, 635/667 nm fluorescence, primary screen (AID 1113); conditions: small-molecule microarray, higher = more signal;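 further: score merges 667 nm fluorescence intensity with signal-to-noise per printed feature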
[17] = probe aShh binding to arrayed compounds – biochemical, biotinylated probe, 635/667 nm fluorescence, primary screen (AID 1114); conditions: small-molecule microarray, higher = more signal;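 further: probe is biotin-labelled aShh protein from a stem cell growth factor screen; measures binding of labelled protein to compounds printed on the slide; score merges feature fluorescence at 667 nm with signal-to-noise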
[18] = probe aNog binding to arrayed compounds – biochemical, biotinylated probe, 635/667 nm fluorescence, primary screen (AID 1115); conditions: small-molecule microarray, higher = more signal;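 further: probe is biotinylated aNog protein used at 0.15 µg/mL for 1 h at 4 C; z-score combines 667 nm fluorescence of each spot with its signal to noise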
[19] = molecular target: Torsin-1A-interacting protein 1 (Homo sapiens) (UniProt Q5JTV8); experiment: compound microarray binding of lysate hLAP1 – cell lysate, small-molecule microarray, COS7 lysate, 635/667 nm fluorescence, primary screen (AID 1116); conditions: 635 nm fluorescence, higher = more signal
[20] = molecular target: Alpha-bungarotoxin (Bungarus multicinctus) (UniProt P60615); experiment: compounds binding labelled alpha-BTX control protein – biochemical, small-molecule microarray, Alexa647 label, 635/667 nm fluorescence, artefact control for SMM control protein annotation, profiling panel (AID 1117); conditions: alpha-BTX-A647 binding fluorescence, higher = more signal
Alpha-bungarotoxin (Bungarus multicinctus), sequence (P60615 whole entry, looked up): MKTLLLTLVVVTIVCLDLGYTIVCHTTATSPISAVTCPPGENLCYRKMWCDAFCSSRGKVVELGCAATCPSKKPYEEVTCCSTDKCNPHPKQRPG

Epidermal growth factor receptor (Homo sapiens), sequence (P00533 whole entry, looked up): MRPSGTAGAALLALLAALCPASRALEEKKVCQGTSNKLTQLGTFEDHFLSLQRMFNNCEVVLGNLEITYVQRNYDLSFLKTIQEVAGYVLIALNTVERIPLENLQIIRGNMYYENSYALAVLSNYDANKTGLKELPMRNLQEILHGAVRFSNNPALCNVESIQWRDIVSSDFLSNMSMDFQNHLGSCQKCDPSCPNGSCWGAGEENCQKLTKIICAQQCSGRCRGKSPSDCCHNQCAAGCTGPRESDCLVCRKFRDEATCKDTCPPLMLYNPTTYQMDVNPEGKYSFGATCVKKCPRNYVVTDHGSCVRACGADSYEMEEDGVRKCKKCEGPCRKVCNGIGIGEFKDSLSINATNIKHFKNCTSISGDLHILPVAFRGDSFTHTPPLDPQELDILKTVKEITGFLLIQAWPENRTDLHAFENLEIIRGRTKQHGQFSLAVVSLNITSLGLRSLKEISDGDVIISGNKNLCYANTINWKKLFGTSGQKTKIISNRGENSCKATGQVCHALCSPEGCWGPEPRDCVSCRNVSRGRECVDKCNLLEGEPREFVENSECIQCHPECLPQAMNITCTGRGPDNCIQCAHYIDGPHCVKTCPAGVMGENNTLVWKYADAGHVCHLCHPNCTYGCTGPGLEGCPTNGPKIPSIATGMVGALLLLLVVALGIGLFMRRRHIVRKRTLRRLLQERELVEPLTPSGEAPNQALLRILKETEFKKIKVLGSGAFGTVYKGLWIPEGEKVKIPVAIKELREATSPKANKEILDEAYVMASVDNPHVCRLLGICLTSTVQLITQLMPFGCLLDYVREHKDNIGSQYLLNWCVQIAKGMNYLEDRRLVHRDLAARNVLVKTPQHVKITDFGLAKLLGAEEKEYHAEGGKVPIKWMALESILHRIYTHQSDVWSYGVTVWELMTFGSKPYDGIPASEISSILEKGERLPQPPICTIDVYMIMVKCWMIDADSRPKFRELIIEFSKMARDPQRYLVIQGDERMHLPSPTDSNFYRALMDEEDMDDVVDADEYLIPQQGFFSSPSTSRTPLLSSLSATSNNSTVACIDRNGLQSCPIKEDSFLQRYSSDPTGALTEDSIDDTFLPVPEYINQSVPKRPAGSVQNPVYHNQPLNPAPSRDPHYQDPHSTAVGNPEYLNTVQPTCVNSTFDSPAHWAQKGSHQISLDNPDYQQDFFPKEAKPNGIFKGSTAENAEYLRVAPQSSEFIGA
Fibroblast growth factor 10 (Homo sapiens), sequence (O15520 whole entry, looked up): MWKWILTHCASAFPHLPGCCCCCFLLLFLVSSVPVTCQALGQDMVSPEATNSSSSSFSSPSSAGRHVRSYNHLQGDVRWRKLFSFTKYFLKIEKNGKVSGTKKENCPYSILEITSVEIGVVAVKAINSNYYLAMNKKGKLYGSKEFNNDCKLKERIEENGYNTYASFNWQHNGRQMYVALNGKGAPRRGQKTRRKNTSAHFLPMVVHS
Left-right determination factor 2 (Homo sapiens), sequence (O00292 whole entry, looked up): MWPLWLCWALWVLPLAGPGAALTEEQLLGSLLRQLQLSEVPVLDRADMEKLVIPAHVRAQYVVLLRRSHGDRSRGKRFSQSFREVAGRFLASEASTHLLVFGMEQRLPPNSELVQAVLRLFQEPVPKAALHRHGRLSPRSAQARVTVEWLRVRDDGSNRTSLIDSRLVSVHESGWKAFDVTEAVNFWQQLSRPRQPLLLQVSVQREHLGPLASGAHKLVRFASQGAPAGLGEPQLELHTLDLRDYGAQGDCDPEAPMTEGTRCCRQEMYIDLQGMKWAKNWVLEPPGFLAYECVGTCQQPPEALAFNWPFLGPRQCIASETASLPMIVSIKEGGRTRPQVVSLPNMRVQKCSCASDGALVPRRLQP
Dickkopf-related protein 1 (Homo sapiens), sequence (O94907 whole entry, looked up): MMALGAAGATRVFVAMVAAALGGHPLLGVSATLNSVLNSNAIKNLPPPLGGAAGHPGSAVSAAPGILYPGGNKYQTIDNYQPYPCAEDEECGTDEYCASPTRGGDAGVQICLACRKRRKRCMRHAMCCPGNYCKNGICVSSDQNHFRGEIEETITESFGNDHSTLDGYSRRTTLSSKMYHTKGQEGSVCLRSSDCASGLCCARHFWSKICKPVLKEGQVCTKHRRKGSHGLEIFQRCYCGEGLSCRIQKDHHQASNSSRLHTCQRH
Torsin-1A-interacting protein 1 (Homo sapiens), sequence (Q5JTV8 whole entry, looked up): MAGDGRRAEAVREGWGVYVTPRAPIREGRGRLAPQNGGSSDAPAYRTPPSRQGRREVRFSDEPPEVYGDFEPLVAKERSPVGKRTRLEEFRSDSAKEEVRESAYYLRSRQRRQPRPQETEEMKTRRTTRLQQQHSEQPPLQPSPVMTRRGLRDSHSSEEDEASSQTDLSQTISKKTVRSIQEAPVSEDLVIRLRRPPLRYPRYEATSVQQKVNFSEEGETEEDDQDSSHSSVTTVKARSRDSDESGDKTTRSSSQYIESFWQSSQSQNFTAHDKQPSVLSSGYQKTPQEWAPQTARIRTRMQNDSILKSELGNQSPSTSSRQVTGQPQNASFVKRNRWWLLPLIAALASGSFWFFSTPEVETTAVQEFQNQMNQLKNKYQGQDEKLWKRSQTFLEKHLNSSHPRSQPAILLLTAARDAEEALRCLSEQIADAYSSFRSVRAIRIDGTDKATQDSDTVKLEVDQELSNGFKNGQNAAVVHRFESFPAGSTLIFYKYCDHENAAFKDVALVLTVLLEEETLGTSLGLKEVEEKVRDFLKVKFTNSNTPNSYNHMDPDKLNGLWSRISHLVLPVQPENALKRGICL
Follistatin-related protein 3 (Homo sapiens), sequence (O95633 whole entry, looked up): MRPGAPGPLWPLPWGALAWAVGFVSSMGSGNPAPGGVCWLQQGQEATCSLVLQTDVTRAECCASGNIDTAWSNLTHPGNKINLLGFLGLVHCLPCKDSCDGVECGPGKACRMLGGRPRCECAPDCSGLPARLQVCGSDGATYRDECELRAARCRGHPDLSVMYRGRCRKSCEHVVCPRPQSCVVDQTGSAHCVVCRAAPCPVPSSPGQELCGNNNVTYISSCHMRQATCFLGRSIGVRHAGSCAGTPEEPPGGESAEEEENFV

| SMILES | composite z-score [1] | composite z-score [2] | composite z-score [3] | z-score [4] | composite z-score [5] | composite z-score [6] | composite z-score [7] | composite z-score [8] | composite z-score [9] | composite z-score [10] | composite z-score [11] | z-score [12] | composite z-score [13] | composite z-score [14] | composite z-score [15] | composite z-score [16] | composite z-score [17] | composite z-score [18] | composite z-score [19] | composite z-score [20] |
| --- | --- | --- | --- | --- | --- | --- | --- | --- | --- | --- | --- | --- | --- | --- | --- | --- | --- | --- | --- | --- |
| NC(=O)NCC#Cc1ccc2c(c1)[C@]1(C(=O)N2)[C@H](c2ccc(O)cc2)N2[C@H](c3ccccc3)[C@H](c3ccccc3)OC(=O)[C@H]2[C@@H]1C(=O)N1CCN(c2ncccn2)CC1 | 0.681 | 0.337 | 0.372 | -0.0492 (inactive) | 0.602 | -0.398 | -0.232 | -0.483 | -0.122 | 0.862 | 0.237 | -0.762 | 0.158 | 0.301 | 0.476 | -0.13 | -0.349 | 0.789 | 0.811 | 0.772 |
| C=C[C@H](C)[C@H](OC(=O)Nc1ccc(OC)cc1)c1ccc(O)c2ccccc12 | 0.443 | -0.26 | 0.242 | -0.632 (inactive) | 0.111 | -0.667 | -0.587 | 0.0608 | -0.0641 | 0.997 | -0.942 | -3.3 | -0.654 | -1.38 | -0.881 | -0.129 | -0.0709 | -0.0691 | 0.041 | -0.596 |
| COc1ccc(CCNC(=O)[C@@]2(C)c3ccccc3C(=O)N(Cc3ccccc3)[C@H]2c2ccc(CO)cc2)cc1 | 1.49 | 0.28 | 0.376 | -0.278 (inactive) | 1.26 | 0.707 | 0.433 | 1.43 | 0.548 | 0.684 | 1.16 | -2.06 | 0.449 | 0.617 | -0.703 | 0.0618 | 0.0141 | 0.304 | 1.56 | 1.78 |
| CN1C(=O)C2C=CC(C(O)C(c3ccccc3)c3ccccc3)N(Nc3ccccc3)C2C1=O (stereo not given) | 0.929 | 0.724 | 0.883 | 0.559 (inactive) | 1.11 | 1.32 | 0.247 | 1.07 | -0.138 | 0.596 | 1.42 | -1.13 | -0.0076 | 1.29 | 0.567 | 0.137 | 0.216 | 0.713 | 0.597 | 1.34 |
| COC(=O)c1c(CC[C@@H](CO)NC(=O)Nc2ncn[nH]2)oc(C(=O)Cc2ccccc2)c1C(=O)OC | 0.0638 | 0.0272 | -0.0621 | 0.801 (inactive) | 1.08 | 0.938 | 0.596 | 1.01 | 0.957 | 0.616 | 0.693 | 0.0922 | 0.506 | 0.0262 | -0.828 | -0.243 | 0.158 | -0.0144 | -0.0045 | 0.924 |
| Cc1cccc(/C=C/C=O)c1 | 0 | -0.101 | 0.558 | 0.465 (inactive) | -0.0736 | -0.0687 | -0.391 | 0.119 | -0.214 | 0.561 | 0.63 | 0.33 | -0.478 | 0.613 | 0.207 | -0.0944 | -0.214 | -0.104 | -0.476 | 0.549 |
| O=C1OCC=C[C@H]2OC34C=CCN(c5ccc(Cl)cc5)C(=O)[C@H]3N(CCCO)C(=O)[C@@H]4[C@@H]12 (stereo not given in full) | -0.0096 | -0.477 | 0.673 | -0.915 (inactive) | -0.742 | -1.19 | -0.781 | -0.551 | -1.32 | 1.23 | -0.0068 | -0.483 | -0.59 | -0.268 | 0.954 | -0.15 | -0.0769 | -0.345 | -0.0862 | -0.43 |
| CN1C(=O)C2C=CC(C(O)C3=C[C@H]4C[C@@H](C3)C4(C)C)N(Nc3ccc([N+](=O)[O-])cc3[N+](=O)[O-])C2C1=O (stereo not given in full) | 1.22 | 1.34 | 1.07 | 0.674 (inactive) | 0.721 | 1.28 | 0.21 | 0.988 | -0.446 | 0.844 | 1.41 | -0.474 | 0.258 | 1.72 | 0.616 | 0.0194 | 0.223 | 0.836 | 0.975 | 1.51 |
| C=C(C(=O)CC[C@@H](OC(=O)c1cccnc1)c1ccc(OCCO)cc1)C(C)C | 0.603 | -0.312 | -0.188 | -0.255 (inactive) | 0.922 | 0.154 | -0.255 | 0.802 | 0.906 | 0.223 | 0.16 | -4.49 | 0.286 | -0.277 | -1.85 | -0.0145 | -0.0035 | -0.0863 | 2.09 | 0.46 |
| COC(=O)[C@@]1(Cc2ccc(F)cc2)[C@H]2c3cc(C(=O)N(C)C)n(Cc4ccccn4)c3C[C@H]2CN1C(=O)c1ccccc1 | 1.19 | 1.37 | 1.14 | -2.82 (inactive) | 0.214 | 1.08 | 0.328 | 0.706 | 0.116 | 1.24 | 1.4 | -1.39 | 0.256 | 0.63 | 0.681 | -0.195 | -0.333 | 0.535 | 1.11 | 0.0404 |
| C=C(CCCC)/C(=C/C[C@@H](OC(=O)c1ccncc1)c1ccc(CO)o1)c1cc(C(=O)OC)ccc1OC | 1.5 | 0.0296 | -0.363 | 0.674 (inactive) | 0.833 | 1.31 | 0.669 | 1.03 | 0.744 | 0.775 | 0.277 | -1.73 | 1.02 | 1.19 | -0.759 | -0.0445 | -0.0011 | -0.216 | 0.774 | 1.59 |
| COCCn1c(C(=O)N(C)C)cc2c1C[C@H]1CN(C(=O)c3ccccc3)[C@@](Cc3ccc(F)cc3)(C(=O)OC)[C@@H]21 | 0.205 | 1.15 | 0.843 | -1.12 (inactive) | 0.61 | 0.397 | -0.0331 | 0.126 | -0.567 | 0.692 | 1.3 | -0.285 | -0.0863 | 0.487 | 0.666 | 0.0559 | 0.385 | 0.873 | 0.153 | 0.305 |
| COc1ccc(C#Cc2ccc3c(c2)[C@]2(C(=O)N3)[C@H](C(=O)N3CCN(c4ncccn4)CC3)[C@H]3C(=O)O[C@H](c4ccccc4)[C@H](c4ccccc4)N3[C@@H]2c2ccc(O)cc2)cc1 | 0.707 | -0.015 | 0.612 | -0.73 (inactive) | 0.557 | 0.967 | 0.366 | 0.743 | 0.353 | 0.536 | 1.4 | -1.73 | 0.169 | 1.23 | 0.0193 | 0.115 | 0.315 | -0.406 | 0.399 | 0.531 |
| CC(C)(C)OC(=O)CC[C@@]1(C(N)=O)N=C(c2ccc(OCCCO)cc2)O[C@@H]1c1ccccc1N=[N+]=[N-] | 1.73 | 0.751 | 0.83 | -0.809 (inactive) | 1.46 | 1.22 | -0.0882 | 0.616 | -0.103 | 0.988 | 1.2 | 3.02 | -0.038 | 1.03 | 0.774 | -0.0125 | 0.0796 | -0.504 | 1.12 | 1.22 |
| CCCCC(=C=CC[C@H](O)c1ccccc1OCCO)C[C@H](O)c1cc(Cl)cc(Cl)c1O | 1.26 | 0.0947 | 0.0444 | 0.23 (inactive) | 0.345 | 0.24 | -0.619 | 0.179 | -0.429 | 0.796 | 0.405 | -1.18 | -0.408 | 0.684 | 0.466 | -0.0445 | 0.0278 | 0.22 | 0.582 | 0.876 |
| COC(=O)[C@@]1(Cc2ccc(OC)cc2)[C@H]2c3cc(C(=O)N4CCCC4)n(C[C@H](O)CO)c3C[C@H]2CN1C(=O)c1ccccc1 | 1.06 | 0.642 | 0.913 | 1.19 (inactive) | 0.974 | -0.681 | -0.352 | -0.519 | -0.385 | 0.903 | 0.464 | -0.439 | -0.416 | 1.14 | 0.91 | -0.252 | 1.17 | 1.59 | 0.707 | 0.113 |
